Calls of active or inactive are those of the source.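 Rule for the calls, unless noted: active = inhibition above 20% together with a positive visual image hit; inconclusive = visual image hit but inhibition not above 20%; inactive = no visual image hit.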
Experiment: inhibitors of TNFa-induced NFkB p65 translocation, primary screen, imaging, HUVEC, MLSMR starter and 10KST1 sets (AID 438);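 note: compound added about 3h40 before a 20 min TNFalpha stimulation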;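 for inhibition: signal is the nuclear over cytoplasmic p65 intensity ratio per well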
Details: HUVEC TNFa-induced p65 nuclear translocation; cell count: measured here: nuclei count (cytotoxicity indicator), at 2.08 µM; inhibition: at 2 µM, stronger effect = higher value, 0% TNFa-plus-vehicle, 100% no-TNFa wells
For Cc1ccc(C)c(S(=O)(=O)NCc2ccc(C(=O)N3CCN(C)CC3)cc2)c1, the inhibition was 1.1% (inactive) and the cell count was 328.
With COc1ccc(S(=O)(=O)N2CCN(C3CCCCCCC3)CC2)cc1 the inhibition was 2% (inactive) and the cell count was 360.
In the case of O=C1NCCCc2c1no[n+]2[O-], the inhibition is reported as 5.3% (inactive) and the cell count is reported as 381.
For Cc1ccc(S(=O)(=O)Cc2ccc(C(=O)NCCCN3CCN(C)CC3)o2)cc1, the inhibition was 2.3% (inactive) and the cell count was 597.
In the case of COC(=O)c1[nH]c2cccc(C)c2c1NC(=O)CN1CCCc2ccccc21, the cell count is reported as 279 and the inhibition is reported as 6.2% (inactive).
With Cc1ccccc1NC(=O)c1ccc(NC(=O)c2ccco2)cc1 the inhibition was -1% (inactive) and the cell count was 423.
In the case of CCC(C)OC(=O)n1ccc(C(=O)Nc2nccs2)n1 (stereo not given), the inhibition is reported as -8.2% (inactive) and the cell count is reported as 604.
In the case of O=C(CCCn1c(=O)c2sccc2n(Cc2ccc(F)cc2)c1=O)NCc1ccco1, the inhibition is reported as -9.3% (inactive) and the cell count is reported as 417.
In the case of O=C(Nc1ccc(CN2CCCCC2)cc1)c1ccc2c(c1)OCO2, the cell count is reported as 438 and the inhibition is reported as -12.8% (inactive).
In the case of COc1cc(C(=O)N2c3ccccc3CC2C)cc(OC)c1OC (stereo not given), the cell count is reported as 348 and the inhibition is reported as 4.3% (inactive).
With COC(=O)c1ccc(CSc2ncnc3c2nnn3-c2ccc(OC)cc2)o1 the inhibition was 3.3% (inactive) and the cell count was 444.
With Cc1ccc2nc(CSc3nnc(-c4ccco4)n3-c3ccccc3)cc(=O)n2c1 the cell count was 509 and the inhibition was -7.8% (inactive).
For Cc1nc(-c2cnn(-c3ccccc3)c2)c2cc(C)oc2n1, the cell count was 312 and the inhibition was -2.8% (inactive).
For COC(=O)CN1C(=O)C2(C(C#N)=C(N)Oc3c2c(C)nn3-c2ccccc2)c2ccccc21 (stereo not given), the cell count was 668 and the inhibition was -24.1% (inactive).
In the case of CC(=O)c1c(C)nc(C)nc1NC(=O)Cc1ccccc1, the inhibition is reported as -4.4% (inactive) and the cell count is reported as 234.
For O=C1c2ccccc2C(=O)N1OCc1ccccc1, the cell count was 457 and the inhibition was -6% (inactive).
In the case of CS(=O)(=O)N(CC(=O)NCc1ccccn1)c1ccc2c(c1)OCCO2, the cell count is reported as 755 and the inhibition is reported as -7.5% (inactive).
With CCOc1ccc(NC(=O)CN2CCN(CC(=O)Nc3ccc(F)c(F)c3)CC2)cc1 the inhibition was 3.1% (inactive) and the cell count was 409.
With CCNC(=O)Cn1cnc2c1c(=O)n(C)c(=O)n2C the cell count was 315 and the inhibition was -12.5% (inactive).
With COc1ccccc1C(=O)Nc1c2c(nn1-c1cccc(C)c1C)CS(=O)(=O)C2 the inhibition was -6.6% (inactive) and the cell count was 335.
For COc1ccc(-c2nc(N)nc(C)c2Oc2ccccc2Br)c(O)c1, the inhibition was 6.9% (inactive) and the cell count was 382.
With CCc1ccc(NC(=O)c2cc(-c3ccco3)on2)cc1 the inhibition was -5.1% (inactive) and the cell count was 382.
In the case of CCOC(=O)N1CCC(N(C(=O)Nc2ccc(Cl)c(Cl)c2)C(C)CC)CC1 (stereo not given), the cell count is reported as 346 and the inhibition is reported as -3.2% (inactive).
With Cc1ccc(C)c(-n2c(Cc3cc(=O)[nH]c(=O)[nH]3)nnc2SCC(=O)NCc2ccco2)c1 the inhibition was -4.3% (inactive) and the cell count was 254.
In the case of CC(C)(C)OC(=O)N1CCOCCOCCN(C(=O)OC(C)(C)C)CCOCCOCC1, the cell count is reported as 395 and the inhibition is reported as 0.8% (inactive).
With O=C(Nc1ccc(N2CCCC2=O)cc1)c1cccc(F)c1 the inhibition was -5.9% (inactive) and the cell count was 226.
In the case of CCOC(=O)C1CCN(Cc2ccc(C(=O)OC)cc2)CC1, the cell count is reported as 462 and the inhibition is reported as -4.3% (inactive).
In the case of COc1ccc(OCC(=O)N2CCN(C(=O)c3cccs3)CC2)cc1, the cell count is reported as 365 and the inhibition is reported as -7% (inactive).
In the case of Cn1cnnc1SCC(=O)NCc1cccc(C(F)(F)F)c1, the inhibition is reported as 1.1% (inactive) and the cell count is reported as 352.
For COC(=O)Cn1c(C)nc2c(sc3nc(C)cc(C)c32)c1=O, the cell count was 674 and the inhibition was -5% (inactive).
For CC1=C(C#N)C(=O)NC(C)(C)C1, the cell count was 410 and the inhibition was 4.1% (inactive).
With Cn1c(=O)c(C(=S)NC(=O)C2CC2)c(N)n(Cc2ccccc2)c1=O the inhibition was -8% (inactive) and the cell count was 381.
In the case of CCCc1[nH]nc2c1C(c1cccc(OC(=O)c3ccco3)c1)C(C#N)=C(N)O2 (stereo not given), the inhibition is reported as -27.1% (inactive) and the cell count is reported as 687.
For CC(C)c1ccc(-c2nc(N3CCCCC3)[nH]c(=O)c2C#N)cc1, the cell count was 459 and the inhibition was -4.5% (inactive).
With Cn1cc(CC(=O)Nc2cccc(C#N)c2)c2ccccc21 the cell count was 414 and the inhibition was -0.7% (inactive).
In the case of CCCN(CCC)CCNC(=O)C(NS(=O)(=O)c1ccc2c(c1)CCC(=O)N2)c1ccccc1 (stereo not given), the cell count is reported as 524 and the inhibition is reported as 0.7% (inactive).
In the case of O=c1c2ccccc2sn1-c1ccc(S(=O)(=O)N2CCCCC2)cc1, the inhibition is reported as -20.9% (inactive) and the cell count is reported as 539.
For Cc1ccc(-n2c(=O)[nH]c3c(C(N)=O)nc(CC(C)C)nc32)cc1, the inhibition was 37.7% (active) and the cell count was 297.
In the case of CN1CCN(C(=O)CN(Cc2ccc(Cl)cc2)S(C)(=O)=O)CC1, the inhibition is reported as -2.8% (inactive) and the cell count is reported as 242.
For CCOC(=O)c1sc(NC(=O)CSc2nnc(-c3ccco3)n2CC)c(C(=O)OCC)c1C, the inhibition was -10.9% (inactive) and the cell count was 696.

Experiment: inhibitors of mutant huntingtin aggregation, primary screen, imaging, exon1htt(103Q)mCFP cells, high-content imaging (AID 483;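 active = visual image review flags a hit and inhibition of aggregation exceeds 20%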;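 note: compound exposure lasted 3 days before fixation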;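 for nuclei count: percent of the per-plate median nuclei count of sample wells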)
Details: exon1htt(103Q)mCFP cell line, aggregate imaging, at 2 µM; inhibition of aggregation: stronger effect = higher value; nuclei count: measured here: cell count, toxicity
In the case of Cc1ccc(C)c(S(=O)(=O)NCc2ccc(C(=O)N3CCN(C)CC3)cc2)c1, the nuclei count is reported as 105% and the inhibition of aggregation is reported as 27.1% (inactive).
For COc1ccc(S(=O)(=O)N2CCN(C3CCCCCCC3)CC2)cc1, the nuclei count was 105% and the inhibition of aggregation was 5.1% (inactive).
With O=C1NCCCc2c1no[n+]2[O-] the inhibition of aggregation was 19.4% (inactive) and the nuclei count was 54.8%.
For Cc1ccc(S(=O)(=O)Cc2ccc(C(=O)NCCCN3CCN(C)CC3)o2)cc1, the nuclei count was 101% and the inhibition of aggregation was -11.8% (inactive).
With COC(=O)c1[nH]c2cccc(C)c2c1NC(=O)CN1CCCc2ccccc21 the nuclei count was 94% and the inhibition of aggregation was 22.8% (inactive).
With Cc1ccccc1NC(=O)c1ccc(NC(=O)c2ccco2)cc1 the nuclei count was 116% and the inhibition of aggregation was 10.9% (inactive).
In the case of CCC(C)OC(=O)n1ccc(C(=O)Nc2nccs2)n1 (stereo not given), the nuclei count is reported as 95% and the inhibition of aggregation is reported as 8.2% (inactive).
With O=C(CCCn1c(=O)c2sccc2n(Cc2ccc(F)cc2)c1=O)NCc1ccco1 the nuclei count was 92.5% and the inhibition of aggregation was 3% (inactive).
For O=C(Nc1ccc(CN2CCCCC2)cc1)c1ccc2c(c1)OCO2, the inhibition of aggregation was 15.1% (inactive) and the nuclei count was 102%.
For COc1cc(C(=O)N2c3ccccc3CC2C)cc(OC)c1OC (stereo not given), the inhibition of aggregation was -6.3% (inactive) and the nuclei count was 89%.
In the case of COC(=O)c1ccc(CSc2ncnc3c2nnn3-c2ccc(OC)cc2)o1, the inhibition of aggregation is reported as -13.1% (inactive) and the nuclei count is reported as 95%.
For Cc1ccc2nc(CSc3nnc(-c4ccco4)n3-c3ccccc3)cc(=O)n2c1, the nuclei count was 115% and the inhibition of aggregation was -2% (inactive).
With Cc1nc(-c2cnn(-c3ccccc3)c2)c2cc(C)oc2n1 the nuclei count was 85.8% and the inhibition of aggregation was 10.4% (inactive).
In the case of COC(=O)CN1C(=O)C2(C(C#N)=C(N)Oc3c2c(C)nn3-c2ccccc2)c2ccccc21 (stereo not given), the inhibition of aggregation is reported as 5% (inactive) and the nuclei count is reported as 97.4%.
For CC(=O)c1c(C)nc(C)nc1NC(=O)Cc1ccccc1, the inhibition of aggregation was 37.5% (inactive) and the nuclei count was 79.9%.
With O=C1c2ccccc2C(=O)N1OCc1ccccc1 the nuclei count was 80.1% and the inhibition of aggregation was 13.7% (inactive).
With CS(=O)(=O)N(CC(=O)NCc1ccccn1)c1ccc2c(c1)OCCO2 the nuclei count was 101% and the inhibition of aggregation was 13% (inactive).
For CCOc1ccc(NC(=O)CN2CCN(CC(=O)Nc3ccc(F)c(F)c3)CC2)cc1, the nuclei count was 105% and the inhibition of aggregation was -0.9% (inactive).
With CCNC(=O)Cn1cnc2c1c(=O)n(C)c(=O)n2C the nuclei count was 113% and the inhibition of aggregation was 4.3% (inactive).
With COc1ccccc1C(=O)Nc1c2c(nn1-c1cccc(C)c1C)CS(=O)(=O)C2 the inhibition of aggregation was -7% (inactive) and the nuclei count was 79.5%.
For COc1ccc(-c2nc(N)nc(C)c2Oc2ccccc2Br)c(O)c1, the nuclei count was 100% and the inhibition of aggregation was -14% (inactive).
For CCc1ccc(NC(=O)c2cc(-c3ccco3)on2)cc1, the nuclei count was 99.2% and the inhibition of aggregation was 7.7% (inactive).
In the case of CCOC(=O)N1CCC(N(C(=O)Nc2ccc(Cl)c(Cl)c2)C(C)CC)CC1 (stereo not given), the inhibition of aggregation is reported as 4.4% (inactive) and the nuclei count is reported as 120%.
With Cc1ccc(C)c(-n2c(Cc3cc(=O)[nH]c(=O)[nH]3)nnc2SCC(=O)NCc2ccco2)c1 the nuclei count was 74.4% and the inhibition of aggregation was -32.9% (inactive).
With CC(C)(C)OC(=O)N1CCOCCOCCN(C(=O)OC(C)(C)C)CCOCCOCC1 the inhibition of aggregation was 2.5% (inactive) and the nuclei count was 92.3%.
With O=C(Nc1ccc(N2CCCC2=O)cc1)c1cccc(F)c1 the inhibition of aggregation was 15.3% (inactive) and the nuclei count was 90.3%.
For CCOC(=O)C1CCN(Cc2ccc(C(=O)OC)cc2)CC1, the nuclei count was 97% and the inhibition of aggregation was -0.6% (inactive).
In the case of COc1ccc(OCC(=O)N2CCN(C(=O)c3cccs3)CC2)cc1, the nuclei count is reported as 89% and the inhibition of aggregation is reported as -31.2% (inactive).
For Cn1cnnc1SCC(=O)NCc1cccc(C(F)(F)F)c1, the nuclei count was 116% and the inhibition of aggregation was 0.1% (inactive).
With COC(=O)Cn1c(C)nc2c(sc3nc(C)cc(C)c32)c1=O the nuclei count was 81.2% and the inhibition of aggregation was 14.7% (inactive).
For CC1=C(C#N)C(=O)NC(C)(C)C1, the nuclei count was 100% and the inhibition of aggregation was -3.7% (inactive).
For Cn1c(=O)c(C(=S)NC(=O)C2CC2)c(N)n(Cc2ccccc2)c1=O, the nuclei count was 111% and the inhibition of aggregation was 14.6% (inactive).
For CCCc1[nH]nc2c1C(c1cccc(OC(=O)c3ccco3)c1)C(C#N)=C(N)O2 (stereo not given), the inhibition of aggregation was -11.9% (inactive) and the nuclei count was 105%.
In the case of CC(C)c1ccc(-c2nc(N3CCCCC3)[nH]c(=O)c2C#N)cc1, the nuclei count is reported as 102% and the inhibition of aggregation is reported as -12% (inactive).
In the case of Cn1cc(CC(=O)Nc2cccc(C#N)c2)c2ccccc21, the inhibition of aggregation is reported as 23.9% (inactive) and the nuclei count is reported as 83.5%.
With CCCN(CCC)CCNC(=O)C(NS(=O)(=O)c1ccc2c(c1)CCC(=O)N2)c1ccccc1 (stereo not given) the nuclei count was 98.1% and the inhibition of aggregation was -8.1% (inactive).
With O=c1c2ccccc2sn1-c1ccc(S(=O)(=O)N2CCCCC2)cc1 the inhibition of aggregation was -8.4% (inactive) and the nuclei count was 115%.
With Cc1ccc(-n2c(=O)[nH]c3c(C(N)=O)nc(CC(C)C)nc32)cc1 the inhibition of aggregation was 9.5% (inactive) and the nuclei count was 92.3%.
With CN1CCN(C(=O)CN(Cc2ccc(Cl)cc2)S(C)(=O)=O)CC1 the nuclei count was 92% and the inhibition of aggregation was 6.8% (inactive).
In the case of CCOC(=O)c1sc(NC(=O)CSc2nnc(-c3ccco3)n2CC)c(C(=O)OCC)c1C, the inhibition of aggregation is reported as -26.7% (inactive) and the nuclei count is reported as 104%.

Reference: PubChem BioAssay
